Screening data: PubChem, The Scripps Research Institute Molecular Screening Center
An excerpt weighted towards active compounds, which were near 3.4% of everything screened.
MITF inh – human MITF inhibition, primary screen; O75030; AlphaScreen MITF homodimerization, bead proximity signal; inhibition, % at 2.6 µM; 0.91% of 650,000 active; in the data active means inhibition above about 50%;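 further: 0% = vehicle wells with protein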
FBW7 act – activators of human E3 ligase FBW7; 0.13% of 650,000 active; Q969H0; AID 1259310; normalized activity (activation), % at 26.1 µM; AlphaScreen FBW7–phospho-cyclin E peptide binding, activator screen; in the data active means normalized activity above about 1.9%;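 further: purified mutant Fbw7 with reduced substrate affinity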
GPR151 ag – human GPR151 activation. Q8TDV0. PathHunter beta-arrestin GPR151 cells, luminescence. activation, % at 11.2 µM. 1% of 650,000 active; in the data active means activation above about 4.9%;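 further: 0% = median of compound wells and 100% = cells with positive control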
TEAD-YAP inh – TEAD-YAP interaction inhibition | inhibition, % at 9.12 µM | AID 1259422 | HEK-TIYL cells, TEAD-Gal4/YAP UAS-luciferase luminescence | 1.4% of 640,000 active; in the data active means inhibition above about 32%;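 further: 0% = median of test compound wells and 100% = reference inhibitor wells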
GPR151 confirm – confirmation of human GPR151 activators. activation, % at 11.2 µM. 6,700 tested, under 10 active. shares compounds with GPR151 ag. AID 1508609. GPR151 PathHunter beta-arrestin cells, luminescence, 90 min; % of EA-reagent control over plate median;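 active means mean percent activation across replicates above the confirmation screen cutoff of 4.91%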
GPR119 ag – counter-screen for GPR151 activators: effect on human GPR119; shares compounds with GPR151 ag; GPR119 PathHunter beta-arrestin cells, luminescence, 90 min; 0 = compound-well median, 100 = enzyme-acceptor control; activation, % at 11.2 µM; 0.3% of 6,700 active; AID 1508611;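 active means mean percent activation in the counterscreen above 29.09%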;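 further: counterscreen on off-target GPR119 to flag nonselective hits from the GPR151 activator screen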
Target sequence (Q8TDV5 whole entry, looked up): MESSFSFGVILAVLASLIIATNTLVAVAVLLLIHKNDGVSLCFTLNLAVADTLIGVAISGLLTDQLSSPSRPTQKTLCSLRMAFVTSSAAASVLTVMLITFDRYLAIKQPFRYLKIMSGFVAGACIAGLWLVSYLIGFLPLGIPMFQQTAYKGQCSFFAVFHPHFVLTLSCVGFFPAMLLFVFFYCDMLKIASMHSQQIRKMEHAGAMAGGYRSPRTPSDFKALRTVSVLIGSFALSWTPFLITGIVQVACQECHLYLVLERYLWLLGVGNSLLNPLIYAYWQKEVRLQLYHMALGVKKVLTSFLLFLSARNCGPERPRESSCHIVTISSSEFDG
An asterisk follows results filed as active; nt = no result shown; ! = repeats disagree.

SMILES	MITF inh	FBW7 act	GPR151 ag	TEAD-YAP inh	GPR151 confirm	GPR119 ag
CCC(C)C(=O)N1CCC(C(=O)Nc2ccc(-c3nc4ccccc4o3)cc2)CC1 (centres undefined)	-9.4	-0.1	1.3	-7.2	nt	nt
Fc1cccc(C2=NC3(CCCCC3)NC2=S)c1	10.5	0.0	0.5	1.4	nt	nt
COc1ccc(C2CC(c3cccs3)=NN2C(=O)CSc2nnc(CNC(=O)c3ccco3)n2-c2cc(C)ccc2C)cc1 (centres undefined)	-6.3	0.8	-0.5	-1.2	nt	nt
Cn1c2c(c(=O)n(C)c1=O)CN(C1CCCCC1)CN2	-10.2	-0.2	0.8	11.0	nt	nt
CC1CCc2cc(F)ccc2N1C(=O)c1ccco1 (centres undefined)	5.8	-0.1	-0.3	16.2	nt	nt
Cc1cccc(N(Cc2ccccc2F)S(C)(=O)=O)c1	7.0	0.6	0.3	1.0	nt	nt
O=[N+]([O-])c1cccc(S(=O)(=O)NC23CC4CC(CC(C4)C2)C3)c1	3.9	0.0	5.3*	1.0	0.9	13.8
COc1ccc(S(=O)(=O)Nc2ccc3c(c2)n(C)c(=O)n3C)cc1	-2.5	0.0	0.6	11.3	nt	nt
O=C(c1ccc(-n2nnc3ccccc3c2=O)cc1)N1CCc2ccccc2C1	0.1	0.0	6.0*	2.0	-0.8	-8.4
CCOc1ccc(NC(=O)CNC(=O)c2nn(-c3ccc(OC)c(OC)c3)c(=O)c3ccccc23)cc1	-1.2	-0.1	1.3	6.1	nt	nt
COC(=O)C(NC(=O)c1ccc(Cl)cc1)(Nc1nc(C2CC2)cs1)C(F)(F)F (centres undefined)	13.9	0.7	5.2*	-3.8	0.0	-5.8
COc1ccccc1C1(NC(=O)CCn2nc(C)cc2C)CCCC1	-11.4	0.1	5.0*	8.4	0.7	-2.6
Cc1cc(C(=O)N2CCOCC2)c2ccc(C)c(C)c2n1	-6.2	-0.1	0.0	0.8	nt	nt
O=C(NS(=O)(=O)c1ccccc1)c1cccc(Br)c1	12.1	-0.1	5.9*	0.7	0.3	-18.0
CC12CCC(C/C1=N/NC(=O)c1ccc(Cl)cc1)C2(C)C (centres undefined)	-5.2	-0.1	0.7	7.9	nt	nt
Fc1ccccc1CN1CCN(c2ccccn2)CC1	4.0	-0.1	-0.9	-12.8	nt	nt
COc1ccc(C2(CC(=O)NCCCOC(C)C)CC(=O)N(C3CCCC3)C2=O)cc1 (centres undefined)	-10.5	0.9	-1.3	-16.4	nt	nt
Oc1ccc(O)cc1	-3.8	-0.2	5.1*!	-27.3	0.3	-7.3
Nc1cccc(-c2cc(Nc3ccc(Oc4ccccc4)cc3)nc(N)n2)c1	7.2	0.0	4.9*	52.3*	0.6	-6.6
Cc1cccn2c(=O)c3cc(C(=O)Nc4cccc(C(F)(F)F)c4)n(C)c3nc12	8.8	-0.1	0.1	0.0	nt	nt
Cc1cc(C(=O)Nc2ccc(F)cc2F)no1	8.2	1.0	6.5*	-27.2	0.4	-3.1
CN1CCN(CCCOc2ncc(Nc3ncc(-c4ccc(C(F)(F)F)c(F)c4)nc3C(N)=O)cn2)CC1	nt	nt	6.9*	nt	0.6	6.6
Cc1cc(C)nc(SCC(=O)Nc2ncc3c(n2)CC(C)(C)CC3=O)n1	5.5	0.0	5.6*	8.5	1.2	12.9
O=S(=O)(c1ccccc1Cl)N1CCC(n2nnc3cc(C(F)(F)F)ccc32)CC1	-5.0	0.0	0.8	9.2	nt	nt
O=C(O)c1ccccc1NC(=O)c1ccc([N+](=O)[O-])cc1[N+](=O)[O-]	7.6	-0.1	-1.1	-0.4	nt	nt
SMILES	MITF inh	FBW7 act	GPR151 ag	TEAD-YAP inh	GPR151 confirm	GPR119 ag
O=C(NC1CC1)C1CCC(=O)N1C1CCCCC1 (centres undefined)	12.0	-0.1	8.5*	-0.4	-1.0	-8.1
C/C(=N/NS(=O)(=O)c1ccc(C)cc1)c1c(O)c2ccccc2oc1=O	9.4	0.1	5.4*	9.2	-1.5	-11.0
COCCNC(=O)Cc1ccc(F)cc1	0.1	-0.2	5.4*	-5.5	-0.2	-4.7
CCOc1cc(N2CCOCC2)c(OCC)cc1NC(=O)c1cccc([N+](=O)[O-])c1C	-0.5	0.0	3.0	3.7	nt	nt
COc1cc(/C=N/O)cc(OC)c1OC	14.5	0.0	0.2	4.1	nt	nt
CCCCCNC(=O)CSc1ccc(NC(C)=O)cc1	-1.3	-0.1	4.5	0.4	nt	nt
CCn1c(N)c(C(=O)N2CCCCC2)sc1=S	9.7	-0.2	5.4*	0.2	-0.4	0.0
CCC(=O)Oc1ccc(C=O)cc1OC	5.2	-0.2	0.0	2.2	nt	nt
O=[N+]([O-])c1ccc(N2CCOCC2)c(F)c1	15.7	0.2	0.4	-0.6	nt	nt
CCCC(=O)Nc1ccc(Oc2ccc3c(c2)C(=O)NC3=O)cc1	15.5	0.0	-1.4	-6.1	nt	nt
COc1cccc(-c2nc(-c3ccc([N+](=O)[O-])cc3)no2)c1	-0.4	0.1	0.0	5.1	nt	nt
Cc1ccc(-c2csc(NC(=O)c3ccccc3NS(=O)(=O)c3ccc(C)cc3)n2)cc1	7.7	0.1	0.9	23.4	nt	nt
CC(C)c1ccc2oc(-c3ccc(Cl)c(NC(=O)COc4ccc(Cl)cc4)c3)nc2c1	-7.5	0.2	0.0	-6.1	nt	nt
O=C(CN1C(=O)c2ccccc2C1=O)Oc1c(-c2ccccc2)oc2ccccc2c1=O	-6.2	-0.2	-0.4	-28.8	nt	nt
COc1ccc(N2C(N)=C(C#N)C(c3ccsc3)C3=C2CCCC3=O)c(OC)c1 (centres undefined)	8.7	0.6	-0.6	15.8	nt	nt
O=C(COc1ccccc1Cl)N/N=C\C=N/NC(=O)COc1ccccc1Cl	-0.1	0.4	11.6*	-2.7	0.0	13.9
O=C(CSc1nnc(-c2cccs2)o1)NCc1cccs1	-31.7	0.2	0.5	9.4	nt	nt
Cc1ccccc1NCC(=O)N/N=C\c1cc(Br)cc(Cl)c1O	10.0	-0.1	9.2*	21.6	-0.9	-8.5
CCOc1ccccc1NC(=O)CN1CCN(c2nccn2-c2ccc(C)cc2)CC1	12.5	-0.6	8.0*	1.7	0.4	-18.7
Brc1ccc(Oc2ccccc2)cc1Oc1ccccc1	-3.0	-0.1	0.3	3.9	nt	nt
COc1ccccc1CCNS(=O)(=O)c1cn(C)c(=O)n(C)c1=O	-4.0	0.3	3.0	5.7	nt	nt
CC(=O)Oc1cccc(/C=C(\C#N)C(=O)Nc2ccc([N+](=O)[O-])cc2C)c1	13.1	0.3	6.3*	11.6	-0.8	-9.0
Oc1ccc(CCNc2ccnc(N3CCN(c4ccccn4)CC3)n2)cc1	-6.8	0.0	6.2*	5.7	-0.3	-2.3
